In PubChem BioAssay one finds composite z-score and z-score data, which are given here for 8 compounds.

Assay [1] can be described thus: compounds binding Alexa647 anti-His antibody – biochemical, small-molecule microarray, 635 nm fluorescence, artefact control for SMM control protein annotation, primary screen (AID 1128).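 Note: score merges feature fluorescence with signal-to-noise for each printed compound spot.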 To be noted: higher = more signal.
Assay [2] relates to Human papillomavirus type 1a E7 protein (residues 1-88). The assay is described as follows: HPV1a E7 small-molecule binders, primary screen, biochemical, small-molecule microarray, residues 1-88, 635 nm (AID 1129). The note with it: small-molecule microarray binding, fluorescence 635 nm; higher = more signal.
Assay [3] has as its target Focal adhesion kinase 1 (Homo sapiens) (UniProt Q05397). The assay is described as follows: PTK2 protein binding on printed compound slides – biochemical, small-molecule microarray, 635/667 nm fluorescence, BSA, DTT, primary screen (AID 1130).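 Note: composite of spot emission at 667 nm and signal to noise over triplicate slides.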 To be noted: 635 nm fluorescence, higher = more signal.
The test system of assay [4] is Fibrinogen (Alexa647-labelled). As to the kind of experiment: Alexa647-fibrinogen binding to printed small molecules – biochemical, small-molecule microarray, 635/667 nm fluorescence, artefact control for SMM control-protein annotation, profiling panel (AID 1131).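 Note: z-score merges 667 nm fluorescence with per-spot signal-to-noise over triplicate slides.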 The note with it: fibrinogen-A647 binding fluorescence, higher = more signal.
Assay [5] has as its target Follistatin (Homo sapiens) (UniProt P19883). The assay is described as follows: FST protein binding to printed compounds – biochemical, small-molecule microarray, 635/667 nm fluorescence, primary screen (AID 1132). To be noted: 635 nm fluorescence, higher = more signal.
Assay [6] concerns the target Fibroblast growth factor 2 (Homo sapiens) (UniProt P09038). The assay is described as follows: basic fibroblast growth factor binding to printed compounds – biochemical, small-molecule microarray, 635/667 nm fluorescence, primary screen (AID 1133). The note with it: FGF2, fluorescence 635/667, higher = more signal.
Assay [7] is described as follows: JC-1 mitochondrial potential readout, lung cancer cells – cell-based, A549, JC-1 fluorescence, basal, 24 h, 100 nL, profiling panel (AID 1138).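 Note: A549 lung adenocarcinoma cells under basal conditions with no added stimulus; test concentration not given here.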 The note with it: higher = more signal.
In assay [8] the test system is Lefty1. As to the kind of experiment: Lefty1 protein binding to printed compounds – biochemical, small-molecule microarray, 635/667 nm fluorescence, primary screen (AID 1139). To be noted: fluorescence 635/667, higher = more signal.
For assay [9], the system named is wheat germ agglutinin (Triticum aestivum), Alexa647-labelled. As to the kind of experiment: Alexa647-WGA lectin binding to printed small molecules – biochemical, small-molecule microarray, 635/667 nm fluorescence, artefact control for SMM control-protein annotation, profiling panel (AID 1140).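 Note: score merges 667 nm feature emission with signal to noise over triplicate slides.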 The note with it: WGA-A647 binding, 635 nm fluorescence, higher = more signal.

Assay [10] has as its target Luciferin 4-monooxygenase (Photinus pyralis) (UniProt P08659). The assay is described as follows: inhibition of purified Photinus pyralis luciferase – biochemical, luminescence, purified enzyme, 2006 set, primary screen (AID 1141).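 Note: cell-free assay with purified firefly luciferase at 100 ng per well in PBS; test concentration not given here.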 The note with it: purified firefly luciferase, SteadyGlo luminescence, 30 min; higher = more signal, called active from +8 up or from −8 down.

Assay [11] relates to Wnt5a (protein binding on small-molecule microarray). As to the kind of experiment: small molecules binding Wnt5a protein – biophysical, small-molecule microarray, 635/667 nm fluorescence, primary screen (AID 1142).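 Note: fluorescence read at 667 nm with signal to noise per printed feature.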 To be noted: 635 nm fluorescence, higher = more signal.
Assay [12] is described as follows: ATP-based viability of Huh7 replicon cells – cell-based, CellTiter-Glo luminescence, basal, 48 h, cytotoxicity control for HCV replication inhibitor project, primary screen (AID 1143).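 Note: Huh7 hepatoma cells carrying a hepatitis C replication reporter with no stimulus; test concentration not given here.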 The note with it: higher = more signal, called active from +8 up or from −8 down. A general note: A replicon is a self-replicating genome or part of one, used to study replication in cells.

A short description of assay [13]: Pseudomonas biofilm growth suppression – PAO1 strain, BacTiter-Glo luminescence, LB-PBS, primary screen (AID 1144). To be noted: P. aeruginosa PAO1 biofilm, 12 h, higher = more signal.
The nature of assay [14]: basal CRE-LacZ reporter activity in PC12 – cell-based, unstimulated, primary screen (AID 1145). The note with it: no forskolin, luminescence, 4.5 h, higher = more signal, called active from +8 up or from −8 down.
Assay [15] can be described thus: forskolin-driven CRE-LacZ activity in PC12 – cell-based, CRE-LacZ reporter, forskolin-stimulated, primary screen (AID 1146).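 Note: PC12 cells with 6xCRE LacZ reporter stimulated by forskolin 10 µM; beta-galactosidase reporter signal reflecting CREB driven transcription.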 To be noted: luminescence, 4.5 h, higher = more signal, called active from +8 up or from −8 down.
The target in assay [16] is Streptavidin (Streptomyces avidinii) (UniProt P22629). As to the kind of experiment: compounds binding control protein streptavidin – biophysical, small-molecule microarray, 635/667 nm fluorescence, artefact control for SMM compound annotation, primary screen (AID 1147).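 Note: signal reflects streptavidin binding to arrayed compounds as a control protein.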 To be noted: higher = more signal.
The nature of assay [17]: probe aInhba binding on compound microarray – biochemical, small-molecule microarray, 635/667 nm fluorescence, primary screen (AID 1148).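 Note: score merges 667nm spot fluorescence with signal-to-noise for antibody binding to printed compounds.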 The note with it: higher = more signal.
Assay [18] deals with Torsin-1A (Homo sapiens) (UniProt O14656). The assay is described as follows: TOR1A wild-type binding on microarray – cell lysate, small-molecule microarray, lysate, 635/667 nm, primary screen (AID 1149). The note with it: COS7 hTOR1A-WT lysate, 635 nm fluorescence, higher = more signal.
Assay [19] has the same target. The assay is described as follows: torsin A mutant lysate binding on microarrays – cell lysate, small-molecule microarray, COS7 lysate, 635/667 nm fluorescence, primary screen (AID 1150).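 Note: score pools 667 nm emission and signal to noise measuring lysate protein binding.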 The note with it: COS7 hTOR1A mutant lysate, 635 nm fluorescence, higher = more signal.
Assay [20] has as its system Sonic hedgehog protein (Shh). The assay is described as follows: Sonic hedgehog microarray binding compounds – biochemical, small-molecule microarray, 635/667 nm fluorescence, primary screen (AID 1151).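 Note: Shh protein binding to compounds spotted on small-molecule microarray slides; score combines spot fluorescence intensity with signal-to-noise across triplicate slides.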 To be noted: 635 nm fluorescence, higher = more signal.

Calls of active or inactive are those of the source. Unless noted, the rule behind the calls is not given here.

Streptavidin (Streptomyces avidinii), sequence (P22629 whole entry, looked up): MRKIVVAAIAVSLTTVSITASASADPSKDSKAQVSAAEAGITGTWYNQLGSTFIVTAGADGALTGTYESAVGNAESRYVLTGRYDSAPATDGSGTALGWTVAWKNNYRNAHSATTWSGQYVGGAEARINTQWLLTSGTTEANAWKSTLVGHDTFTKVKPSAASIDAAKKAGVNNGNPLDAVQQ
Luciferin 4-monooxygenase (Photinus pyralis), sequence (P08659 whole entry, looked up): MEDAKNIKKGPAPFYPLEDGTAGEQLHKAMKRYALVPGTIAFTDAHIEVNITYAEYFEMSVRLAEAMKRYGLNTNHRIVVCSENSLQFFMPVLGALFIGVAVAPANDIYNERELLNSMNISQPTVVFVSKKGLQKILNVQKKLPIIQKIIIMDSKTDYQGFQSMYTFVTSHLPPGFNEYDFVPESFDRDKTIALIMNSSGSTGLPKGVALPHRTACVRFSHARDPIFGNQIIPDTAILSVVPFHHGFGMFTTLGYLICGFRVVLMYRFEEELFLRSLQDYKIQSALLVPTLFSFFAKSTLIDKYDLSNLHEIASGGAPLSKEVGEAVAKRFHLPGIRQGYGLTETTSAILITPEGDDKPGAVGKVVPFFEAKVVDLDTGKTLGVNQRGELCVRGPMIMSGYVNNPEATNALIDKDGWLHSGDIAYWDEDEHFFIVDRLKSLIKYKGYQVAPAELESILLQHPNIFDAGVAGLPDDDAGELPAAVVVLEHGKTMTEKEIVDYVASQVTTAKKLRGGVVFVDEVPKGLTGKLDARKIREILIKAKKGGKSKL
Follistatin (Homo sapiens), sequence (P19883 whole entry, looked up): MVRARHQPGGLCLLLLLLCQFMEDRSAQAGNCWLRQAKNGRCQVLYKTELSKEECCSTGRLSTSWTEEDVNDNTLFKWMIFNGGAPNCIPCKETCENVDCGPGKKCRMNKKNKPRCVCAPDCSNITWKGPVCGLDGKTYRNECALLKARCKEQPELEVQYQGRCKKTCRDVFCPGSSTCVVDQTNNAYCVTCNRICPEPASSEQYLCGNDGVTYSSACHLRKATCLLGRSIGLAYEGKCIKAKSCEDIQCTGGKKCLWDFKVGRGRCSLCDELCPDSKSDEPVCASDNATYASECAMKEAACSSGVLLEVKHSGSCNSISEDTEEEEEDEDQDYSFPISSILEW
Torsin-1A (Homo sapiens), sequence (O14656 whole entry, looked up): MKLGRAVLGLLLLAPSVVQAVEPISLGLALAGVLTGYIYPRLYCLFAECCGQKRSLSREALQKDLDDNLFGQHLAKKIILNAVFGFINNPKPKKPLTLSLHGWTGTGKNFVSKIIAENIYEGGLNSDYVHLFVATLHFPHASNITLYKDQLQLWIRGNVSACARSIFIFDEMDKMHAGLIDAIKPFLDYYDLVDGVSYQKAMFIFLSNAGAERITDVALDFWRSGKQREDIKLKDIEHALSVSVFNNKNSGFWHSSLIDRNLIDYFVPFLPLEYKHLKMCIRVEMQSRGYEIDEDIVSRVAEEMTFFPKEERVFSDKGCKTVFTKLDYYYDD
Fibroblast growth factor 2 (Homo sapiens), sequence (P09038 whole entry, looked up): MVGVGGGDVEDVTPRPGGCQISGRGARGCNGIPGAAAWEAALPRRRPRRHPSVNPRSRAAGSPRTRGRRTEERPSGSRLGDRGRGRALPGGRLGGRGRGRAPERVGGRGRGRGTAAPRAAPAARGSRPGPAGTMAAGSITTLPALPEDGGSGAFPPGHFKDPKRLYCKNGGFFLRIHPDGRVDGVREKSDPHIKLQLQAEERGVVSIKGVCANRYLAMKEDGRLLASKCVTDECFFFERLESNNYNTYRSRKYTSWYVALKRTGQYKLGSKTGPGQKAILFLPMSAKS
Focal adhesion kinase 1 (Homo sapiens), sequence (Q05397 whole entry, looked up): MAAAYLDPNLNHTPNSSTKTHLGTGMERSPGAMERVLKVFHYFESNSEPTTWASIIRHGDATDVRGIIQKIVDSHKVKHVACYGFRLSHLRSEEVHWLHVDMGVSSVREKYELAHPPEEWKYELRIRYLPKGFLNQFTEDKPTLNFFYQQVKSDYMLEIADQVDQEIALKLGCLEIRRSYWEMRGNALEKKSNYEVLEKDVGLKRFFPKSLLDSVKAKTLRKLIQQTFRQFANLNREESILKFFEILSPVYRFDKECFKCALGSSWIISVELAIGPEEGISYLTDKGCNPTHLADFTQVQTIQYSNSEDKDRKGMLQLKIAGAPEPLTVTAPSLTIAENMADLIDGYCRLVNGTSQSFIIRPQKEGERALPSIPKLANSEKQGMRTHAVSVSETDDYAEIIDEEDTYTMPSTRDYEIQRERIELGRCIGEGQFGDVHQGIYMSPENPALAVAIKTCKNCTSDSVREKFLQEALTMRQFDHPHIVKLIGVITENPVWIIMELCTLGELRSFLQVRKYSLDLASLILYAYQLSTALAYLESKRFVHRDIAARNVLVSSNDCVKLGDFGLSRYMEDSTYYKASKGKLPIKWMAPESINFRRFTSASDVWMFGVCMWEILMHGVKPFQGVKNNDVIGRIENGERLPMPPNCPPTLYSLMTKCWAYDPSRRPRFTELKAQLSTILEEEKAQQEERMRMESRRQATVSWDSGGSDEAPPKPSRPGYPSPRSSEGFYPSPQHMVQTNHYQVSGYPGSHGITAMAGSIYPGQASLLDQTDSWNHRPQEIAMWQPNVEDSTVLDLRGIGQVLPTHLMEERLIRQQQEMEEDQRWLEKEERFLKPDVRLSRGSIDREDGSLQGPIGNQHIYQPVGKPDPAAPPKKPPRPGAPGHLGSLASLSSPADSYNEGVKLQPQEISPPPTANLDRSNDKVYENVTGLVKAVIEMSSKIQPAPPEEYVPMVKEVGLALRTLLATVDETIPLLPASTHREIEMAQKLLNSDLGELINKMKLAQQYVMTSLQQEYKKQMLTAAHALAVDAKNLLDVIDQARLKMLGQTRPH

In the case of `COC(=O)[C@@]1(Cc2ccc(OC)cc2)[C@H]2c3cc(C(=O)N(C)C)n(CCc4ccccn4)c3C[C@H]2CN1C(=O)c1ccccc1`, the composite z-score is 0.429 in assay [1]; 0.815 in assay [2]; 0.933 in [3]; -1.04 in assay [4]; 0.0679 in [5]; -0.162 in assay [6]. For the same compound, the composite z-score in [8] is -0.919; in assay [9] it was 0.698; in assay [11], 1.19; in assay [16], 1.86; in assay [17] it was 1.17; in [18], -0.128. For the same compound, the composite z-score in [19] was 1.04; in [20], -0.127. For the same compound, the z-score is -0.267 in assay [7]; 1.49 (inactive) in [10]; -2.18 (inactive) in assay [12]; 0.165 (inactive) in [13]; 1.92 (inactive) in assay [14]; 0.577 (inactive) in assay [15].

Turning to `CC(C)N1C(=O)c2ccccc2[C@](C)(C(=O)NCCN2CCOCC2)[C@@H]1c1ccc(CO)cc1`, the composite z-score in [1] is -0.293; in [2], -0.0941; in assay [3] it was 0.356; in [4] it was -0.726; in [5], 0.897; in [6], -0.574. Besides, the composite z-score in assay [8] was -0.117; in assay [9], -0.489; in assay [11], -0.568; in [16] it was -0.854; in assay [17], -0.0719; in assay [18] it was 0.0436. The composite z-score in [19] is 0.212; in assay [20], -0.776. The z-score in assay [7] was -0.662; in assay [10] it was -0.265 (inactive); in [12], 0.0068 (inactive); in [13], 0.358 (inactive); in [14], 0.585 (inactive); in [15], -0.875 (inactive).

Turning to `O=C1C2C=CC(C(O)CCc3ccccc3)N(Nc3ccccc3F)C2C(=O)N1c1ccccc1` (stereo not given), the composite z-score is 1.49 in assay [1]; 1.14 in [2]; 1.01 in assay [3]; 0.434 in assay [4]; 1.25 in [5]; -0.449 in assay [6]. In addition, the composite z-score was 0.0364 in assay [8]; 0.548 in assay [9]; 0.43 in assay [11]; 0.787 in [16]; 0.131 in [17]; 0.204 in [18]. The composite z-score in assay [19] was 0.538; in assay [20], 0.366. Further, the z-score in assay [7] was 0.00533; in assay [10] it was 1.48 (inactive); in assay [12], -0.381 (inactive); in assay [13], -0.315 (inactive); in assay [14] it was -0.331 (inactive); in [15] it was 0.654 (inactive).

In the case of `COCCOC(=O)N1C(=O)[C@@]2(c3cc(C#Cc4ccc(OC)cc4)ccc31)[C@H](c1ccccc1OCCO)N1[C@H](c3ccccc3)[C@H](c3ccccc3)OC(=O)[C@H]1[C@@H]2C(=O)NC[C@H](O)c1ccccc1`, the composite z-score in assay [1] came out at 0.992; in [2], 1.24; in assay [3], 0.824; in assay [4] it was 0.782; in [5] it was 1.33; in assay [6] it was 1.6. Moreover, the composite z-score is 1.16 in assay [8]; 0.889 in assay [9]; 0.609 in assay [11]; 0.115 in assay [16]; 0.143 in [17]; 0.175 in [18]. The composite z-score stood at 0.525 in [19] and 2.21 in assay [20]. In addition, the z-score in assay [7] is -0.922; in assay [10], 0.385 (inactive); in assay [12], -3.23 (inactive); in [13], -0.436 (inactive); in assay [14], -0.602 (inactive); in assay [15], -0.0611 (inactive).

Regarding `[N-]=[N+]=Nc1ccccc1[C@H]1OC(c2ccc(OCCCO)cc2)=N[C@@]1(CCS(=O)(=O)c1ccccc1)C(N)=O`, the composite z-score in assay [1] stood at 2.95; in assay [2] it was 1.22; in assay [3] it was 0.26; in assay [4] it was 0.938; in assay [5], 0.794; in [6], 0.0263. In addition, the composite z-score is -0.142 in assay [8]; 1.21 in assay [9]; 0.79 in assay [11]; 0.751 in assay [16]; 0.668 in [17]; 0.875 in assay [18]. The composite z-score in [19] is 0.356; in assay [20], 0.176. Also, the z-score in assay [7] is 0.118; in assay [10], -6.6 (inactive); in [12], -1.26 (inactive); in assay [13], -0.563 (inactive); in assay [14], 0.96 (inactive); in [15], -1.12 (inactive).

With `CC1(C)[C@@H]2CC(C(O)C3C=CC4C(=O)N(Cc5ccccc5)C(=O)C4N3n3cnnc3)=C[C@H]1C2` (stereo not given in full), the composite z-score amounted to 0.356 in [1]; 1.19 in [2]; 0.218 in [3]; 0.744 in assay [4]; 0.86 in assay [5]; 0.321 in [6]. Further, the composite z-score in assay [8] is 0.625; in assay [9], 0.901; in [11] it was 0.253; in assay [16], 0.512; in assay [17], -0.0375; in assay [18] it was 1.49. The composite z-score is 1.33 in assay [19] and 0.414 in [20]. The z-score is -0.287 in assay [7]; 1.62 (inactive) in [10]; -0.346 (inactive) in assay [12]; 0.132 (inactive) in assay [13]; -0.126 (inactive) in assay [14]; 0.34 (inactive) in [15].

With `O=C1O[C@@H](c2ccccc2)[C@@H](c2ccccc2)N2[C@@H](c3ccccc3OCCO)[C@]3(C(=O)Nc4ccc(C#CC5=CCCCC5)cc43)[C@@H](C(=O)N3CCCCCCC3)[C@H]12`, the composite z-score in [1] was 1.53; in assay [2], 1.32; in assay [3] it was 3.35; in assay [4], 0.487; in [5], 1.48; in assay [6] it was 0.095. Besides, the composite z-score in assay [8] was 1.63; in assay [9], 1.64; in assay [11] it was 2.24; in assay [16], 3.51; in assay [17] it was 2.23; in assay [18], 2.81. For the same compound, the values for the composite z-score in assay [19] and in assay [20] were 2.9 and 1.22, respectively. Further, the z-score is -0.489 in assay [7]; -1.16 (inactive) in assay [10]; -4.53 (inactive) in assay [12]; 0.189 (inactive) in assay [13]; -0.203 (inactive) in assay [14]; 0.188 (inactive) in [15].

Consider `COc1ccc(CCNC(=O)[C@@]2(Sc3ccc(C)cc3)CC(=O)N(C(C)C)[C@@H]2c2ccc(CO)cc2I)cc1`, for which the composite z-score in [1] was 0.622; in [2] it was 0.178; in [3], 0.0367; in [4], 0.144; in assay [5], -0.147; in assay [6], -0.172. The composite z-score is -0.979 in assay [8]; -0.258 in assay [9]; -0.161 in assay [11]; -0.738 in [16]; -0.0986 in assay [17]; 0.0086 in assay [18]. Besides, the composite z-score in assay [19] is -0.622; in assay [20], -0.156. Also, the z-score was 0.968 in assay [7]; -0.436 (inactive) in [10]; -0.887 (inactive) in [12]; 0.844 (inactive) in [13]; -0.295 (inactive) in assay [14]; 0.652 (inactive) in assay [15].
